Bioassay records from PubChem BioAssay.
NadD inh: NadD (S. aureus) enzyme inhibition | actives 0.78% (n = 360,000) | purified NadD enzyme, colorimetric absorbance read-out | inhibition, % at 20 µM; in the data active = inhibition above about 26%
FAS-TE inh: blocks the thioesterase domain of human fatty acid synthase; P49327; recombinant FAS-TE, OMFH fluorogenic substrate, fluorescence endpoint; inhibition, % at 15 µM; actives 0.67% (n = 360,000);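 active = compounds whose normalised, plate-corrected inhibition of enzyme fluorescence in the single-dose primary screen is 50% or more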
NR3A LBD binder: modulates the human NR3A ligand-binding domain. AID 1259313. Tm shift relative to glycine control, % at 25 µM. NR3A LBD differential scanning fluorimetry, Tm shift; 0% = protein alone, 100% = glycine-bound protein. actives 2.5% (n = 340,000);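 active = melting temperature shift of at least 10% of the positive control shift, at one fixed dose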
rCAG RNA binder: r(CAG) repeat RNA binding. TO-PRO-1 dye displacement fluorescence. inhibition, % at 3 µM. actives 1.3% (n = 370,000);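 active = inhibition above the plate cutoff, the mean of all test compounds on that plate plus 3 SD, cut at about 35% in these data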;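 note: higher means more dye released from RNA so lower well fluorescence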
Each line names hits and unclear results; the compound was inactive in the other large screens. Shown are actives, neighbours in structure and some others; about 4.3% of the full set was active somewhere.

CCCc1cc(=O)[nH]c(Nc2ccc(O)cc2)n1	NR3A LBD binder 10
CCN(C(=O)COC(=O)c1c(-c2ccccc2)noc1C)c1c(N)n(Cc2ccccc2)c(=O)[nH]c1=O	NR3A LBD binder 15
O=C(Nc1c(F)c(F)c(F)c(F)c1F)OC[C@@H]1CSCCS(=O)(=O)N1	none (no result: NadD inh, FAS-TE inh, NR3A LBD binder)
COC(=O)C1=C(C)NC(=S)NC1c1cccc(OC)c1 (stereo unspecified)	none (no result: NadD inh, FAS-TE inh, NR3A LBD binder)
O=C(CC(=O)c1ccccc1O)c1cccc(F)c1	NR3A LBD binder 23 (no result: rCAG RNA binder)
CCCSc1nnc(-c2ccco2)n1C	none (no result: NadD inh, FAS-TE inh, NR3A LBD binder)
CC(C)NC(=O)[C@]1(C#N)CC(=O)N(C)[C@@H]1c1ccccc1	none (no result: NadD inh, FAS-TE inh, NR3A LBD binder)
COC(=O)c1cc(NC(=O)Nc2ccccc2)ccc1Cl	NR3A LBD binder 39
O=C(COc1ccccc1)Nc1ccc(NC(=O)c2ccco2)cc1	none
CC(=O)c1cc(-c2ccc3[nH]ccc3c2)c(=O)n2c1CCC2	none (no result: NadD inh, FAS-TE inh, NR3A LBD binder)
COc1ccccc1-n1cc(C(=O)c2cc(Cl)ccc2O)cc(C#N)c1=O	none
CC(C)N1CCCCC(NC(=O)Cc2ccccc2)C1=O (stereo unspecified)	none (no result: NadD inh, FAS-TE inh, NR3A LBD binder)
CCCN1CCN(CCCNC(=O)c2ccc3c(c2)NC(=O)c2ccccc2S3)CC1	NR3A LBD binder 42
CCOC(=O)N(C)[C@H]1C[C@H]2c3[nH]c4cccc(-c5cccc(F)c5)c4c3CCN2C(=O)[C@H]1[C@H](C)O	none (no result: NadD inh, FAS-TE inh, NR3A LBD binder)
COC1=C[C@H](C(=O)NC2CCN(Cc3ccccc3)CC2)C(C)C(c2ccccc2)CC1=O (stereo partly specified)	none (no result: NadD inh, FAS-TE inh, NR3A LBD binder)
C(=C\c1ccccc1)/CSc1nnc(COc2ccccc2)n1Cc1ccco1	none (no result: NadD inh, FAS-TE inh, NR3A LBD binder)
COc1ccc(-n2sc3ccc(F)cc3c2=O)cc1	NR3A LBD binder 27.8
COc1ccc2c(c1)[C@H]1[C@H](CO2)[C@H](c2ccccc2)[C@]2(C)C(=O)Nc3cc(Cl)ccc3C(=O)N12	FAS-TE inh 89 (no result: rCAG RNA binder)
COC(=O)COc1cccc(NS(=O)(=O)c2ccc(NC(C)=O)cc2)c1	NR3A LBD binder 14
O=C(/C=C/c1ccco1)c1cccc([N+](=O)[O-])c1	rCAG RNA binder 39
Cc1ccc(N=Nc2ccc(O)c(/C=N\NC(=O)c3ccc(N)cc3)c2)cc1C	NadD inh 48
O=C(Nc1ccc(Cl)cn1)Nc1ccc(Cl)cn1	NR3A LBD binder 29
COc1cccc(-c2c(C(=O)N/N=C/c3ccc(C)s3)nnn2-c2nonc2N)c1	NR3A LBD binder 13
COc1cc2c(cc1OC)-c1cc(Nc3ccc(F)cc3)nc(=O)n1CC2	NR3A LBD binder 10
CC(=O)Nc1ccc(S(=O)(=O)Nc2nc(CN3CCOCC3)nc3sc4c(c23)CCCC4)cc1	none
CN(CC(=O)Nc1cccc(F)c1)C(=O)c1cn(-c2ccccc2)nc1-c1cccs1	NR3A LBD binder 23
CC[C@@H](C(=O)n1nc(C)cc1C)[C@H](NS(=O)(=O)c1ccc(C)cc1)c1ccccc1	NR3A LBD binder 13
COC(=O)c1cc(S(=O)(=O)NCC2CCN(C(=O)C(=O)c3cc4ccccc4o3)CC2)cs1	none (no result: NadD inh, FAS-TE inh, NR3A LBD binder)
Cc1ccc(NC(NC(=O)c2cccs2)C(Cl)(Cl)Cl)cc1 (stereo unspecified)	none
COc1ccc(/C=C2/CCc3ccccc3C2=O)cc1OC	NR3A LBD binder 10
CCOc1cc(/C=C(\C#N)C(=O)Nc2cccc(C(=O)O)c2)ccc1OCc1ccccc1Cl	none
COC(=O)[C@]12C[C@H](CC(=O)NCc3cccc(C(F)(F)F)c3)C(=O)N(CCC3=CCCCC3)C1=C[C@H](C(C)C)O[C@@H]2C1CC1	none (no result: NadD inh, FAS-TE inh, NR3A LBD binder)
COC(=O)[C@@H]1N=C(c2ccc(OC)cc2)O[C@]12C(=O)N(Cc1cn(Cc3ccccc3)nn1)c1cccc(Cl)c12	none (no result: NadD inh, FAS-TE inh, NR3A LBD binder)
O=C(CCc1ccccc1)N[C@H]1[C@H](O)CCC[C@]12C(=O)N(Cc1ccccc1)c1ccccc12	none (no result: NadD inh, FAS-TE inh, NR3A LBD binder)
COc1ccc2nc(Nc3ccccc3OC)sc2c1	NR3A LBD binder 19
CC(=O)c1ccc(NC(=O)c2ccc(C)c(Br)c2)cc1	NR3A LBD binder 28
C=CCN1C(=O)[C@@H](CC(=O)NCc2ccc(OC)c(OC)c2)[C@]2(C(=O)OCC)CCCCC/C=C/12	none (no result: NadD inh, FAS-TE inh, NR3A LBD binder)
COc1ccc(OC)c(NC(=O)C2(C)CCN2C(C)C)c1 (stereo unspecified)	none (no result: NR3A LBD binder)
O=C(c1cc(-c2ccc(Cl)cc2)nc2ccccc12)N1CCN(c2ncccn2)CC1	none (no result: NadD inh, FAS-TE inh, NR3A LBD binder)
O=C(CSc1nc2ccccc2c(=O)n1-c1ccccc1)N/N=C/C=C/c1ccccc1[N+](=O)[O-]	none
COC(=O)[C@]12C[C@H](CC(=O)NCCc3ccccc3OC)C(=O)N(Cc3cccc4ccccc34)C1=C[C@H](C(C)C)O[C@@H]2C1CC1	none (no result: NadD inh, FAS-TE inh, NR3A LBD binder)
Cc1ccc(NC(=O)CN(C)S(=O)(=O)c2cccc3cccnc23)cc1F	NR3A LBD binder 14
CCCCCCCCN1C(=O)[C@@H](CC(=O)NCCCOCCCC)C[C@@]2(C(=O)OC)C1=C[C@H](COCc1ccccc1)O[C@@H]2C	none (no result: NadD inh, FAS-TE inh, NR3A LBD binder)
